# Measurements taken from paper PMC7862700, “An all-to-all approach to the identification of sequence-specific readers for epigenetic DNA modifications on cytosine”.
# Columns and labels:
# Experiment in all cases: DAPPL (digital affinity profiling via proximity ligation, sequencing); 10 mM Tris-HCl pH 7.5, 50 mM NaCl, 1 mM DTT, 4% glycerol, room temperature, 30 min; GST-TFs on glutathione beads, 16-mer random dsDNA library, 0.1% formaldehyde crosslink after washing; high values mean tight binding
# FEV = target: T1, FEV (Homo sapiens, UniProt Q99581 1-238); conditions: protein: recombinant; tags: N-terminal GST; dsDNA, one strand shown
# T1 sequence: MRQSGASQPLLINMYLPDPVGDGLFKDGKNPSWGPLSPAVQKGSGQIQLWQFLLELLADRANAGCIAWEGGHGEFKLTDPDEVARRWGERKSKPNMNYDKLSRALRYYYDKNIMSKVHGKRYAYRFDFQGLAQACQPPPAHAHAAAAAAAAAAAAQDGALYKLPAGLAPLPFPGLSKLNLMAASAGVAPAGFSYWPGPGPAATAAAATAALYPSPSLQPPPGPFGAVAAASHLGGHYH
# How it was run: (§1)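 Beads coated with glutathione captured GST-fused human transcription factors that had been expressed in yeast, and the factors were then given DNA barcodes and pooled with a tag-only sample. The pools were incubated with 200 nmole of a random double-stranded 16-mer DNA library in Tris/NaCl/DTT/glycerol buffer for 30 min at room temperature, washed, crosslinked with 0.1% formaldehyde and proximity-ligated with BsaI/T4 ligase at 37 °C for 1 h. PCR amplification and Illumina NextSeq500 sequencing came last. Binding signal is each hexamer's read frequency for a factor divided by its frequency for the tag-only sample.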
# ETV5 = ETV5 (Homo sapiens, UniProt P41161 1-510); conditions: protein: recombinant; tags: N-terminal GST; dsDNA, one strand shown
# Chain of ETV5 (P41161 whole entry): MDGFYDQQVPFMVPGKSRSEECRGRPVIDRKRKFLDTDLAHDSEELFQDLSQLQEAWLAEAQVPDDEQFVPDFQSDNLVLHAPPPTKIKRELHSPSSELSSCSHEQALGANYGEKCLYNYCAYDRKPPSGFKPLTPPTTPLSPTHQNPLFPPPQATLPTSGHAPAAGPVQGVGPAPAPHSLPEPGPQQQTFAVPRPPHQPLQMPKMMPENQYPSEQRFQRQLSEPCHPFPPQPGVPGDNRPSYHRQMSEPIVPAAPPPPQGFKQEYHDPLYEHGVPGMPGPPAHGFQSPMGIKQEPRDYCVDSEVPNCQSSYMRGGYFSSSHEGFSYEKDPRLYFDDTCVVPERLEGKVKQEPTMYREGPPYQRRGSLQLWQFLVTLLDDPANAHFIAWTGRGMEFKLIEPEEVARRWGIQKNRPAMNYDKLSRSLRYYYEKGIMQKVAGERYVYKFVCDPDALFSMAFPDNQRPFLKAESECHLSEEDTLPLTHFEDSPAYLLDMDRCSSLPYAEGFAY
# How it was run: as §1
# HSF1 = HSF1 (Homo sapiens, UniProt Q00613 1-529); conditions: protein: recombinant; tags: N-terminal GST; chain copies: 3; dsDNA, one strand shown
# Chain of HSF1 (Q00613 whole entry): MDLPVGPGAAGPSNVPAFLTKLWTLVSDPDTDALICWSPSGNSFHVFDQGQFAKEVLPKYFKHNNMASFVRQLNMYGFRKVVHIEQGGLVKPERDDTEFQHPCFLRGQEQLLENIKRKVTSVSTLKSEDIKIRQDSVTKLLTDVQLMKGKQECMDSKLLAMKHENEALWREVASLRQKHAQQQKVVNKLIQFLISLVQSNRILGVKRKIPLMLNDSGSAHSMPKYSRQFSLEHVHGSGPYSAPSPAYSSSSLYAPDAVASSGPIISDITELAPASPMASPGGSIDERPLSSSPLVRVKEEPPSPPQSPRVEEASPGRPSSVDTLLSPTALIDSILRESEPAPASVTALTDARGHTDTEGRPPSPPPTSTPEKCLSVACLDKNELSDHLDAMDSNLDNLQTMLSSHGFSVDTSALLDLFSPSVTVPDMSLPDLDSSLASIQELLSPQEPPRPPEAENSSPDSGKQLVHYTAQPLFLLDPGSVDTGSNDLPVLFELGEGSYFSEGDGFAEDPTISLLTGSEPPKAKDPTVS
# How it was run: as §1
# SPIC = target: T2, SPIC (Homo sapiens, UniProt Q8N5J4 1-248); conditions: protein: recombinant; tags: N-terminal GST; dsDNA, one strand shown
# T2 sequence: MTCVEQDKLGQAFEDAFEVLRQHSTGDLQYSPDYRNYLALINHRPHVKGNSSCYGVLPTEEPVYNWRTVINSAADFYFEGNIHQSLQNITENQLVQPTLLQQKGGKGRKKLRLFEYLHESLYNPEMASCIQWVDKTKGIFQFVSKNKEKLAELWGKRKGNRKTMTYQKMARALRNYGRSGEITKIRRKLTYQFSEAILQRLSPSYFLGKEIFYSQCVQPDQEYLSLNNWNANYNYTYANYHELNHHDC
# How it was run: as §1
# ELF4 = ELF4 (Homo sapiens, UniProt Q99607 1-663); conditions: protein: recombinant; tags: N-terminal GST; dsDNA, one strand shown
# Chain of ELF4 (Q99607 whole entry): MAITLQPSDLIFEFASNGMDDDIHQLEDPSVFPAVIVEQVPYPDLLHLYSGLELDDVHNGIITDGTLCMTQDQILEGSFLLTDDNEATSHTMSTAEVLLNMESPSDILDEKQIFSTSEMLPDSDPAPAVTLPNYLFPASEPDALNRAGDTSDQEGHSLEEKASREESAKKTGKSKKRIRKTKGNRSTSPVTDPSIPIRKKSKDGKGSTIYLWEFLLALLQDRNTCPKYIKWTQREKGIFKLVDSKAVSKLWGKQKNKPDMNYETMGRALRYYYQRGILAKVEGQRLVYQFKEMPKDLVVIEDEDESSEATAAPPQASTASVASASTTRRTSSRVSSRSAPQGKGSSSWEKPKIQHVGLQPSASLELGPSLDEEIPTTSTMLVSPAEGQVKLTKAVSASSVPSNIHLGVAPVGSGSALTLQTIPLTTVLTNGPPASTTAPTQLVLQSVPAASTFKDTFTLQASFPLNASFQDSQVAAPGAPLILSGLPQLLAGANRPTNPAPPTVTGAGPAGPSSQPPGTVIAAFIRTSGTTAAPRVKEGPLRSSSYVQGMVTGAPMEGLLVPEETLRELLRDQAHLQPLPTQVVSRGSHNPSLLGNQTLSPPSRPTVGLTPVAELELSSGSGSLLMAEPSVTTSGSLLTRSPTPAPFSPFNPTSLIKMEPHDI
# How it was run: as §1
# ELK4 = target: T3, ELK4 (Homo sapiens, UniProt P28324-2 1-405); conditions: protein: recombinant; tags: N-terminal GST; dsDNA, one strand shown
# T3 sequence: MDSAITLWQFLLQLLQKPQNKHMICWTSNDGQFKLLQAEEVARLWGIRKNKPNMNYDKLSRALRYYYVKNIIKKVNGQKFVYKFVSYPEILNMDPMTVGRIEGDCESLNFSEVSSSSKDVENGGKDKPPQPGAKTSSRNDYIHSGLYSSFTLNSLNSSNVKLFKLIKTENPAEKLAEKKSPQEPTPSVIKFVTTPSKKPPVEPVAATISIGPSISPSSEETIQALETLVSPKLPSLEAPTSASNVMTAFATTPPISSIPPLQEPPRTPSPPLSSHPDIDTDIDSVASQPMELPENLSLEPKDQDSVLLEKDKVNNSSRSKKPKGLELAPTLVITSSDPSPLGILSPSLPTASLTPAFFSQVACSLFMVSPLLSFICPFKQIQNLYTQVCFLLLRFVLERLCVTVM
# How it was run: as §1
# ETV2 = target: T4, ETV2 (Homo sapiens, UniProt O00321 1-342); conditions: protein: recombinant; tags: N-terminal GST; dsDNA, one strand shown
# T4 sequence: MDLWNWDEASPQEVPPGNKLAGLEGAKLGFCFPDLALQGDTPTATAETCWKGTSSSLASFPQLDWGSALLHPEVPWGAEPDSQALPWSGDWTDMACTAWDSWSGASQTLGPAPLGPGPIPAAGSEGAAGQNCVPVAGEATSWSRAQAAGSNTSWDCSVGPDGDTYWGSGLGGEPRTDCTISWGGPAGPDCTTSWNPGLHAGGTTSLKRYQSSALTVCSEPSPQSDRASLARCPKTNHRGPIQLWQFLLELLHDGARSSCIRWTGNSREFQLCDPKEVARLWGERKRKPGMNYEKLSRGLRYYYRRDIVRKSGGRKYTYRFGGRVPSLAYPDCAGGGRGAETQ
# How it was run: as §1
# ELF3 = target: T5, ELF3 (Homo sapiens, UniProt P78545 1-371); conditions: protein: recombinant; tags: N-terminal GST; dsDNA, one strand shown
# T5 sequence: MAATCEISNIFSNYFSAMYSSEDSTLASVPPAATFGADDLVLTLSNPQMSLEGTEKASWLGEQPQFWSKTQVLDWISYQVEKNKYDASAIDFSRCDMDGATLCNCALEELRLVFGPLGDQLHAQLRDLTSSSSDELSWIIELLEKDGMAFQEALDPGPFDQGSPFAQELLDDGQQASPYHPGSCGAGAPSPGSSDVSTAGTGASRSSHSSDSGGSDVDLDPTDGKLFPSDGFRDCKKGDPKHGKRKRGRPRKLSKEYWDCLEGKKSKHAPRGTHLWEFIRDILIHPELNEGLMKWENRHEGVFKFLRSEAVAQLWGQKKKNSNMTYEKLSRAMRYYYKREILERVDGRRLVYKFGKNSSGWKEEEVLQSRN
# How it was run: as §1
# CRX = CRX (Homo sapiens, UniProt O43186 1-299); conditions: protein: recombinant; tags: N-terminal GST; dsDNA, one strand shown
# Chain of CRX (O43186 whole entry): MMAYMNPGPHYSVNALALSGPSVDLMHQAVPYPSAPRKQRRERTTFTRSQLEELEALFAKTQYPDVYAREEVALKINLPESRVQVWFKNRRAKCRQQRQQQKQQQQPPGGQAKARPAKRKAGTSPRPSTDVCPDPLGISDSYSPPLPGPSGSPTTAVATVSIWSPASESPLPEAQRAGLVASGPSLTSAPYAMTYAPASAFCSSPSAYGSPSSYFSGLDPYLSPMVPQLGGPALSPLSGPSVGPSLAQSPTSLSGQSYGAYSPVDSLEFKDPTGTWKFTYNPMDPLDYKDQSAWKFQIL
# How it was run: as §1
# ETV1 = ETV1 (Homo sapiens, UniProt P50549 1-477); conditions: protein: recombinant; tags: N-terminal GST; dsDNA, one strand shown
# Chain of ETV1 (P50549 whole entry): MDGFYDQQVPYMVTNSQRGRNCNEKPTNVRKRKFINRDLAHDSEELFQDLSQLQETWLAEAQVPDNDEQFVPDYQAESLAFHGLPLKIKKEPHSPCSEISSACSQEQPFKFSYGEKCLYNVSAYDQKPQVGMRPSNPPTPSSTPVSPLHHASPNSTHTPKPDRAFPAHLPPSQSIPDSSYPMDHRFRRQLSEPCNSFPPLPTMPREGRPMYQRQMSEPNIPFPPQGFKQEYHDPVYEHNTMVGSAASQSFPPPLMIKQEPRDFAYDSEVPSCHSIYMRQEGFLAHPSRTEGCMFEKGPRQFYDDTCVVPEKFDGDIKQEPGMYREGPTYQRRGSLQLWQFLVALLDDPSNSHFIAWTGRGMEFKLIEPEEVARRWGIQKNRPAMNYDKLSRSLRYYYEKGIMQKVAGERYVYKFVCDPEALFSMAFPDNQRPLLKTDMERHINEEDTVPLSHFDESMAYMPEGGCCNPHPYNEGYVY
# How it was run: as §1
# ERF = target: T6, ERF (Homo sapiens, UniProt P50548 1-548); conditions: protein: recombinant; tags: N-terminal GST; dsDNA, one strand shown
# T6 sequence: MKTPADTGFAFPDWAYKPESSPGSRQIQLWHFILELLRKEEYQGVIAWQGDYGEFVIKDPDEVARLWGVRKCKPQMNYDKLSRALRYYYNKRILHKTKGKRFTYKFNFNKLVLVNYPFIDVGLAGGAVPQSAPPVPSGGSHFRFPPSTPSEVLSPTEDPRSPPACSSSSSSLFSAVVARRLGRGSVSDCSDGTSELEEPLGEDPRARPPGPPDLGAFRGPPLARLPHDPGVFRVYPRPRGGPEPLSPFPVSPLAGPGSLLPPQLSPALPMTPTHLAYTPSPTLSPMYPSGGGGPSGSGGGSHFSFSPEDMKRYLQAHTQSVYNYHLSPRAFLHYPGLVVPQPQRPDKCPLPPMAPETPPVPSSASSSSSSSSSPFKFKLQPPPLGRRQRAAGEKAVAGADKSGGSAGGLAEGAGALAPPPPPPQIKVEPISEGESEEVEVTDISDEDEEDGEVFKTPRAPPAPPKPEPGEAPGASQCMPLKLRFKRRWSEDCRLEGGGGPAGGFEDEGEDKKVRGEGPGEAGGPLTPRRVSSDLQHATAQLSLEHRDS
# How it was run: as §1
# ETV3L = target: T7, ETV3L (Homo sapiens, UniProt Q6ZN32 1-361); conditions: protein: recombinant; tags: N-terminal GST; dsDNA, one strand shown
# T7 sequence: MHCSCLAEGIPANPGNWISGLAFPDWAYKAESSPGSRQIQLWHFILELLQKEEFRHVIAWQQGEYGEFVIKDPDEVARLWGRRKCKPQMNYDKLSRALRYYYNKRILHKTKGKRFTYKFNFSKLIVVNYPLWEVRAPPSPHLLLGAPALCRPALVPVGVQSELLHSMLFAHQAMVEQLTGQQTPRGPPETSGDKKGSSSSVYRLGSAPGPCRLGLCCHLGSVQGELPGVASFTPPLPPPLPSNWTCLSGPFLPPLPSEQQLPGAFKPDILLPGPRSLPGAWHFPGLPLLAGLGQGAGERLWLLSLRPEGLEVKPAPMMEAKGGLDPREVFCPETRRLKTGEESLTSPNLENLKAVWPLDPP
# How it was run: as §1
# ETS2 = target: T8, ETS2 (Homo sapiens, UniProt P15036 1-469); conditions: protein: recombinant; tags: N-terminal GST; dsDNA, one strand shown
# T8 sequence: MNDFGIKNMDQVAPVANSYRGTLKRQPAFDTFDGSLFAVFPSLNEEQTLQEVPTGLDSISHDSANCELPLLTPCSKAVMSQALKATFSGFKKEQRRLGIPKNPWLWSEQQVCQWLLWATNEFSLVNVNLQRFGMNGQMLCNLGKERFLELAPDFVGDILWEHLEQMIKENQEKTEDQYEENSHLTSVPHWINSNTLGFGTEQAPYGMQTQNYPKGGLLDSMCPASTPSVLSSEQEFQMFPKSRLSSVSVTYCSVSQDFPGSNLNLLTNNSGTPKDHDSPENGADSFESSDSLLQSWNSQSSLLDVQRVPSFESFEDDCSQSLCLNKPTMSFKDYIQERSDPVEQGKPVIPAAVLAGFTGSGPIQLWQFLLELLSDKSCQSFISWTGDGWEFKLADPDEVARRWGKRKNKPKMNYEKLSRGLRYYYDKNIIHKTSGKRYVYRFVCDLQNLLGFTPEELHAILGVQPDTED
# How it was run: as §1
# SPDEF = target: T9, SPDEF (Homo sapiens, UniProt O95238 1-335); conditions: protein: recombinant; tags: N-terminal GST; dsDNA, one strand shown
# T9 sequence: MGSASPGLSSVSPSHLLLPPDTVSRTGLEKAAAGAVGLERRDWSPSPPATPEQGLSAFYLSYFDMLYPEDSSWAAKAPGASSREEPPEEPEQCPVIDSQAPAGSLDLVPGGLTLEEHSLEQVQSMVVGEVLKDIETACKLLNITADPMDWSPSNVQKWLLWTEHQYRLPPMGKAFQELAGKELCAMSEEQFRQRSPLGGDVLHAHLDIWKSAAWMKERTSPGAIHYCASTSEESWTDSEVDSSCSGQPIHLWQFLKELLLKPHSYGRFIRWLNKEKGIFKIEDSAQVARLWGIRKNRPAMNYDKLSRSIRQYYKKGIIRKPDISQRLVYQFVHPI
# How it was run: as §1
# ETV7 = target: T10, ETV7 (Homo sapiens, UniProt Q9Y603 1-341); conditions: protein: recombinant; tags: N-terminal GST; dsDNA, one strand shown
# T10 sequence: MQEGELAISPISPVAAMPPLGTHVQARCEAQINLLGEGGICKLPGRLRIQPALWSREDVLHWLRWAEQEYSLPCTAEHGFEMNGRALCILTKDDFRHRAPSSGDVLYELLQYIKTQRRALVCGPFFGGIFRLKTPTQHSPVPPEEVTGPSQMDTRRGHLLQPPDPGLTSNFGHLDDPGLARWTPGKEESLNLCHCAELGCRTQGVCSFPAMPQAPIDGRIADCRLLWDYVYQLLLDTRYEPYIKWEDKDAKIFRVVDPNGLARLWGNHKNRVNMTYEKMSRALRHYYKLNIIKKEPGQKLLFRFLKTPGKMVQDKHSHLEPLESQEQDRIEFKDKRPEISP
# How it was run: as §1
# ELF5 = target: T11, ELF5 (Homo sapiens, UniProt Q9UKW6-2 1-255); conditions: protein: recombinant; tags: N-terminal GST; dsDNA, one strand shown
# T11 sequence: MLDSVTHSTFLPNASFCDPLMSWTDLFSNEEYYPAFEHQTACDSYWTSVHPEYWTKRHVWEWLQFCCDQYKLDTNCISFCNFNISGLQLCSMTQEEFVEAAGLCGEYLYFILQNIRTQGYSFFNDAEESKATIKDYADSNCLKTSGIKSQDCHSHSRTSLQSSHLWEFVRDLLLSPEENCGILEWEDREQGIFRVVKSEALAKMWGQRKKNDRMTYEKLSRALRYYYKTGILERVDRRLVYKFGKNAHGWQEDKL
# How it was run: as §1
# ETV3 = target: T12, ETV3 (Homo sapiens, UniProt P41162-2 1-143); conditions: protein: recombinant; tags: N-terminal GST; dsDNA, one strand shown
# T12 sequence: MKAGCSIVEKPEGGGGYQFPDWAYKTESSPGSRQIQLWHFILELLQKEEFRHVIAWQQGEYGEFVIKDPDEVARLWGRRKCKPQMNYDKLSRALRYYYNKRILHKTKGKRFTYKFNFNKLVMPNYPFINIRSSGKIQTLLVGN
# How it was run: as §1
# ETV6 = ETV6 (Homo sapiens, UniProt P41212 1-452); conditions: protein: recombinant; tags: N-terminal GST; dsDNA, one strand shown
# Chain of ETV6 (P41212 whole entry): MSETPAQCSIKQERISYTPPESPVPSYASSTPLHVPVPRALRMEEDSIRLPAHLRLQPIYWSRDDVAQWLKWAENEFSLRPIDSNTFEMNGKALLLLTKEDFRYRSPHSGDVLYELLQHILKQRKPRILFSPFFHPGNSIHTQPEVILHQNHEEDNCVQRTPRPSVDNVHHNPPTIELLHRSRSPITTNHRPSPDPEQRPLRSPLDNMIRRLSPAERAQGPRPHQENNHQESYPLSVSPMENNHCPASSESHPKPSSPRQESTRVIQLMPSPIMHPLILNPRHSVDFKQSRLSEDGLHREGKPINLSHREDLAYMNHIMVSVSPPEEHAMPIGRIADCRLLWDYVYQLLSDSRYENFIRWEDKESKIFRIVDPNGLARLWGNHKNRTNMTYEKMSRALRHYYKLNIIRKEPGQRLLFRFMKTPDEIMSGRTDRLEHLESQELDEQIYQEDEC
# How it was run: as §1
sequence,measurement,setting,value
TTGTAA,binding signal,FEV,"1.2 fold enrichment (6-mer frequency, TF over GST control)"
same,binding signal,ETV5,"1.35 fold enrichment (6-mer frequency, TF over GST control)"
same,binding signal,HSF1,"1.4 fold enrichment (6-mer frequency, TF over GST control)"
same,binding signal,SPIC,"1.31 fold enrichment (6-mer frequency, TF over GST control)"
same,binding signal,ELF4,"1.24 fold enrichment (6-mer frequency, TF over GST control)"
same,binding signal,ELK4,"1.36 fold enrichment (6-mer frequency, TF over GST control)"
same,binding signal,ETV2,"1.36 fold enrichment (6-mer frequency, TF over GST control)"
same,binding signal,ELF3,"1.44 fold enrichment (6-mer frequency, TF over GST control)"
same,binding signal,CRX,"1.62 fold enrichment (6-mer frequency, TF over GST control)"
same,binding signal,ETV1,"1.31 fold enrichment (6-mer frequency, TF over GST control)"
same,binding signal,ERF,"1.36 fold enrichment (6-mer frequency, TF over GST control)"
same,binding signal,ETV3L,"1.32 fold enrichment (6-mer frequency, TF over GST control)"
same,binding signal,ETS2,"1.23 fold enrichment (6-mer frequency, TF over GST control)"
same,binding signal,SPDEF,"1.26 fold enrichment (6-mer frequency, TF over GST control)"
same,binding signal,ETV7,"1.27 fold enrichment (6-mer frequency, TF over GST control)"
same,binding signal,ELF5,"1.26 fold enrichment (6-mer frequency, TF over GST control)"
same,binding signal,ETV3,"1.3 fold enrichment (6-mer frequency, TF over GST control)"
same,binding signal,ETV6,"1.28 fold enrichment (6-mer frequency, TF over GST control)"
